Experimental data reported in PubChem BioAssay (EPA / NIEHS).
Inconclusive results are not listed. Activity calls are given as the source filed them. Rule for the calls: active = hit-call score of the fitted dose curve at least 0.9, where 1 is the maximum; inconclusive = response in the unintended direction; inactive = score below 0.9.

Each compound was assayed against human Thyroid Receptor alpha (THRa1), THRA (gene 7067) (UniProt P10827) (assay: ATG_THRa1_TRANS: Attagene TRANS-FACTORIAL HepG2 Assay for human Thyroid Receptor alpha (THRa1) (AID 2283014)).
Experimental: ATG_TRANS is a cell-based, multiplexed-readout assay that uses HepG2, a human liver cell line, with measurements taken at 24 hours after chemical dosing in a 24-well plate.ATG_THRa1_TRANS is one of 30 assay component(s) measured or calculated from the ATG_TRANS assay. It is designed to make measurements of mRNA induction, a form of inducible reporter, as detected with fluorescence intensity signals by Reverse transcription polymerase chain reaction (RT-PCR) and Capillary electrophoresis technology.Data from the assay component ATG_THRa1_TRANS was analyzed into 1 assay endpoint. This assay endpoint, ATG_THRa1_TRANS, was analyzed in the positive analysis fitting direction relative to DMSO as the negative control and baseline of activity. Using a type of inducible reporter, measures of mRNA for gain-of-signal activity can be used to understand the reporter gene at the transcription factor-level as they relate to the gene THRA. Furthermore, this assay endpoint can be referred to as a primary readout, because this assay has produced multiple assay endpoints where this one serves a reporter gene function. To generalize the intended target to other relatable targets, this assay endpoint is annotated to the nuclear receptor intended target family, where the subfamily is non-steroidal.
Human liver HepG2 cells are transiently transfected with multiple reporter transcription units (MRTUs) in 6-well plates using FuGene 6 reagent (Roche; 3 ml FuGene/1 mg DNA). The MRTU constructs are regulated by a cis-regulating element (promoter). […] A major difference between the CIS and TRANS system is that in CIS activities of endogenous TFs are measured, whereas the TRANS assay evaluates changes in activities of exogenous, chimeric NR-Gal4 proteins. […] At the end of 24 hour incubation, total RNA was isolated using TriZol reagent (Invitrogen). The isolated RNA is then reverse-transcribed using oligo(dT) primer and Mo-MLV reverse transcriptase (Invitrogen) with DNAse I (Ambion) treatment for 30 min. The one-tenth of the produced cDNA was amplified by PCR using Taq DNA polymerase (Invitrogen) and two reporter sequence-specific primers. The PCR products were fluorescently labeled by primer extension with 6-arboxyfluorescein (6-FAM) 5'-labeled reporter sequence-specific primer (2 min at 95 C, 20 s at 68 C and 10 min at 72 C) and these products were digested with 5U of HpaI (New England Biolabs) for 2h at 37 C. The fragments were purified using Qiaquick PCR columns (Qiagen), analyzed on an ABI 3130xL genetic analyzer (Applied Biosystems) with peak positions identified by using a set of X-rhodamine (ROX)-labeled MapMarker1000 molecular weight standards (BioVentures). The raw capillary electrophoresis data was processed using Attagraph software (Attagene).

Chain of human Thyroid Receptor alpha (THRa1), THRA (gene 7067) (P10827 whole entry, looked up): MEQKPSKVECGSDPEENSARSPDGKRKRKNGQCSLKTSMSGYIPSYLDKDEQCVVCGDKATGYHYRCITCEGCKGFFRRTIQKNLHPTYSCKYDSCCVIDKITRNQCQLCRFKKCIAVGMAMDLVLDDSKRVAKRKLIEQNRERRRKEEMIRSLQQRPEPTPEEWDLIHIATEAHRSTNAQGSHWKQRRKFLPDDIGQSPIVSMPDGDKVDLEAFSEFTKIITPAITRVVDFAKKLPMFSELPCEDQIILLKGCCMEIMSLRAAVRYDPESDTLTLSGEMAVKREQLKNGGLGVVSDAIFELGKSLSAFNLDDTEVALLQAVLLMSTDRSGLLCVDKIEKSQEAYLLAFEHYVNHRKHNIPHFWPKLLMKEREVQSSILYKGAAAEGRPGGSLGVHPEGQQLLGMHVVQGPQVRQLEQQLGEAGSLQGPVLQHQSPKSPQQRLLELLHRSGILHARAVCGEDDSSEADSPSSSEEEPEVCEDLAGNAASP

outcome, inactive:
CC(CC(C)(C)C)CC(C)(C)CC(C)(C)C (stereo not given), Nc1cc([N+](=O)[O-])ccc1Cl, c1ccc2sc(SN(C3CCCCC3)C3CCCCC3)nc2c1, FC1(F)C(F)(F)C(F)(F)C2(F)C(F)(C1(F)F)C(F)(F)C(F)(F)C1(F)C(F)(F)C(F)(F)C(F)(F)C(F)(F)C12F (stereo not given), CCCCO, CN1[C@@H]2CC(OC(=O)[C@H](CO)c3ccccc3)C[C@H]1[C@@H]1O[C@@H]12 (stereo not given in full), CC1CCC(C(C)(C)O)CC1 (stereo not given), CC(=O)[C@H]1CC[C@H]2[C@@H]3CC=C4C[C@@H](O)CC[C@]4(C)[C@H]3CC[C@]12C, CC(CCO)CCCC(C)(C)O (stereo not given), CCCCN, CCCCNC(=O)NS(=O)(=O)c1ccc(C)cc1, CCCCCCCCCOC(C)=O, CC(C)(C)c1n[nH]c(=S)n(N)c1=O, C=CC(C)(CCC=C(C)C)OC=O (stereo not given), COc1cc(C)cc(O)c1, CNCCO, CC(C)Oc1ccccc1O, CCN(CC)c1ccc(C(=C2C=CC(=[N+](CC)CC)C=C2)c2ccc(S(=O)(=O)O)cc2S(=O)(=O)[O-])cc1, CCO[Si](CCCS)(OCC)OCC, CC(O)C(C)O (stereo not given), C/C=C(\C)C(=O)OCc1ccccc1, CCCCC/C=C/C=C/C=O, CC(=O)OCCC(C)CC(C)(C)C (stereo not given), C=CC(=O)OCCn1c(=O)n(CCOC(=O)C=C)c(=O)n(CCOC(=O)C=C)c1=O, O=S(=O)(O)NC1CCCCC1, CCCC(=O)OCCC(C)CCC=C(C)C (stereo not given), C=CC(=O)OCC(O)COc1ccccc1 (stereo not given), C=O, c1cc(C(c2ccc(OCC3CO3)cc2)c2ccc(OCC3CO3)cc2)ccc1OCC1CO1 (stereo not given), CC1(C)[C@H](C(=O)OCc2cccc(Oc3ccccc3)c2)[C@@H]1C=C(Cl)Cl, C[C@H]1C[C@@H]2[C@H]([C@@H](O)C[C@@]3(C)[C@H]2CC[C@]3(O)C(=O)CO)[C@@]2(C)C=CC(=O)C=C12, c1ccc(CCCc2ccccn2)cc1, CC(C)=CCC/C(C)=C/COC=O, C=C(C)C(=O)NCCCN(C)C, CCCCCCC#CC(=O)OC, Cc1ccc(C(C)C)cc1O, Cc1cccc(C)c1C, NCCCN1CCOCC1, CC1=CCC2C(C1)C2(C)C (stereo not given), NC(=O)NC1NC(=O)NC1=O (stereo not given)
